# According to paper PMC4336329 (PLoS ONE, 2015):
# Hit rate of the full screen: of about 310,000 compounds, about 14,000 (4.5%) showed an effect of 50% or more. Effects have a minus sign here. This excerpt belongs to a sample that is enriched for strong results.
# Molecular target: human ether-à-go-go-related gene (hERG) potassium channel (human, UniProt Q12809)
# Assay: primary screen, population patch clamp on CHO cells stably expressing hERG; higher = less effect of the substance
# 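Note: peak tail current of the secondary pulse compared with the same well before compound.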
# Sequence of human ether-à-go-go-related gene (hERG) potassium channel (Q12809 whole entry, looked up): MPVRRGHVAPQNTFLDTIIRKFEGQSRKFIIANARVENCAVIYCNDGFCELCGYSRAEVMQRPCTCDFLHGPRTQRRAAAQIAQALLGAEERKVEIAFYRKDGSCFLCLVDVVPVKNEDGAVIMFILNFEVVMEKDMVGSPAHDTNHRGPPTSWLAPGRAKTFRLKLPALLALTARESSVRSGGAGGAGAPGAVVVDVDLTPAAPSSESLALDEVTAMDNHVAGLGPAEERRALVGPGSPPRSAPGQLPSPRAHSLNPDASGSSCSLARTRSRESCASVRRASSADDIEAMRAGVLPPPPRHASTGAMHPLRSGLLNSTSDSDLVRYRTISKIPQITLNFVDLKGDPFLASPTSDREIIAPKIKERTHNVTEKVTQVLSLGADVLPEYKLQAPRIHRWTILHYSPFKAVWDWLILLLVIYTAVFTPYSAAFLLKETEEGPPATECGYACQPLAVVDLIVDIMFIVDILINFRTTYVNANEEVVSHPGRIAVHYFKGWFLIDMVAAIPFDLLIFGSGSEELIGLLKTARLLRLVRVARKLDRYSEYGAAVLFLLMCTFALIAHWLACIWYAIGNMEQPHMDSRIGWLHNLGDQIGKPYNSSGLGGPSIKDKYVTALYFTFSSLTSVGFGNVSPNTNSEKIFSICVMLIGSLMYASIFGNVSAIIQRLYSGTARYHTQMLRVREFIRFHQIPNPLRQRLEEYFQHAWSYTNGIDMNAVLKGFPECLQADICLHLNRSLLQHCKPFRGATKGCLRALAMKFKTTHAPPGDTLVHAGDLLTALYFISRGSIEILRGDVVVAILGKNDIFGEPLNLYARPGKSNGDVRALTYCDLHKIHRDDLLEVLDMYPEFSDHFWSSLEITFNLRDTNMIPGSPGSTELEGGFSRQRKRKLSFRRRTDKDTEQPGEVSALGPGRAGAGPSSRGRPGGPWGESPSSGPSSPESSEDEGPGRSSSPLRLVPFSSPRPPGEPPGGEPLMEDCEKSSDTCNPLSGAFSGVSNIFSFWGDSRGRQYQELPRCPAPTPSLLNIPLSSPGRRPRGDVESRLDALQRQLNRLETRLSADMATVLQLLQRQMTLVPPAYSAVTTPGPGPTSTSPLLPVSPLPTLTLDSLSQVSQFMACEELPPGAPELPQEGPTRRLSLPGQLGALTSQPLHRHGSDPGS
row,Structure (SMILES),"hERG current change (%, negative = inhibition) at 10uM [%]"
1,O=C(CNC(=O)c1ccccc1)OCCCOC(=O)CNC(=O)c1ccccc1,11.8
2,Cn1c(CCN2CCCCC2)nc2cc(NC(=O)COc3ccc([N+](=O)[O-])cc3)ccc21,-63.1
3,O=C(NCCNc1ccccc1[N+](=O)[O-])c1ccccc1F,4.11
4,COc1cc(NC(=O)COc2ccc(Br)cc2)ccc1NC(=O)C(C)C,4.1
5,O=S(=O)(c1ccc(Cl)cc1)N1CCCN(c2nc3ccc(Cl)cc3s2)CC1,11.8
6,Cc1ccc(N2C(=O)NC3(CCCCC3)C2=O)cc1,9.24
7,COc1cc(NC(N)=S)c(OC)cc1Cl,6.66
8,Cl.O.Oc1ccc2c3c1O[C@H]1c4[nH]c5ccccc5c4C[C@@]4(O)C(C2)N(CC2CC2)CC[C@]314,-55.4
9,CC(OC(=O)/C=C/c1ccc(Br)cc1)C(=O)N1CCOCC1 (stereo not shown),-10.8
10,COc1ccc(-n2c(CNc3ccc(C)cc3)nnc2SCc2ccccc2)cc1,-7.09
11,CCN1CCN(c2nnc(-c3ccc(C)cc3)c3ccccc23)CC1,-66.5
12,Nc1cc(N2CCCCC2)c(Cl)cc1[N+](=O)[O-],-10.8
13,COc1cc(OC)c(C(=O)NCCCn2ccnc2)cc1OC.Cl,13
14,COc1ccc(-c2oc3ncnc(NCCCN(C)C)c3c2-c2ccc(OC)cc2)cc1,-60.2
15,Clc1ccc2c(NCc3ccccn3)ccnc2c1,-39.7
16,Cc1ccc(C(=O)C2(C)C3c4cc(Br)ccc4OC(=O)C32C(=O)c2ccco2)cc1 (stereo not shown),15.8
17,O=C(Nc1ccccc1F)c1ccc(CN2CCc3ccccc3C2)cc1,13.7
18,CCN(CC)CCNCC(=O)Nc1ccc(Cl)cc1C(=O)c1ccccc1.O=C(O)C(=O)O,-75.2
19,O=C(Nc1ccc(-c2nnc3n2CCCCC3)cc1)c1ccco1,5.26
20,CC1CN(C2CCN(C(=O)COc3ccc(Cl)cc3)CC2)CC(C)O1.O=C(O)C(=O)O (stereo not shown),-38
21,Cc1ccc(-c2nn(C)c(=O)c3ccccc23)cc1S(=O)(=O)N1CCCC1,-40.6
22,CSc1nc(NCC(C)O)c2c3c(sc2n1)CN(C)CC3 (stereo not shown),-42
23,O=C(COC(=O)c1cccc(OC(F)F)c1)NC(=O)NC1CCCCC1,11.1
24,Cc1cccn2c(=O)c3cc(C(N)=S)c(=N)n(CCCOC(C)C)c3nc12,-78.2
25,Fc1ccc(-c2n[nH]c(=S)n2Cc2ccccc2)cc1,7.48
26,O=C(CSc1nnc(COc2ccccc2)o1)c1ccccc1,1.95
27,O=C(Nc1cccc2ncccc12)c1ccccc1Cl,18.6
28,COc1ccc2cc(C(=O)C3CCCN(C(=O)c4csnn4)C3)ccc2c1 (stereo not shown),-13.2

row,Structure (SMILES),"hERG current change (%, negative = inhibition) at 10uM [%]"
1,COc1cccc(/C=C(\CC(=O)O)c2nc3ccccc3s2)c1,11.6
2,C=CCOCCN(C)C1=NS(=O)(=O)c2cc([N+](=O)[O-])ccc21,-19.8
3,O=C(c1ccc(NC2=NC3CS(=O)(=O)CC3S2)cc1)N1CCN(c2ccc(F)cc2)CC1 (stereo not shown),6.4
4,O=C1N/C(=N\N=C\c2cccs2)SC1Cc1ccc(Cl)c(Cl)c1 (stereo not shown),16.1
5,Cc1ccc(C(CC(=O)N2CCCC2)c2ccccc2)c(O)c1 (stereo not shown),4.04
6,CCOC(=O)N1CCC(Nc2c(N3CCN(c4cc(Cl)ccc4C)CC3)c(=O)c2=O)CC1,-80.4
7,O=C(Nc1cccnc1)c1ccc(Cl)c(S(=O)(=O)N2CCCCC2)c1,-15.6
8,COc1ccc(OC)c(CN2CCCC(CO)C2)c1 (stereo not shown),0.935
9,Cl.NS(=O)(=O)c1cccc(N2CCNCC2)c1,11.7
10,CSc1ccc(CN(C)C(=O)CSCC(=O)Nc2cc(C)on2)cc1,6.59
11,O=C(CN1CCN(C(=O)c2ccco2)CC1)Nc1ccc(Br)cc1,5.38
12,COc1ccc(N2CCN(C(CNC(=O)COc3ccccc3)c3ccco3)CC2)cc1 (stereo not shown),-67
13,O=C(CCCn1ncn2c(cc3occc32)c1=O)N1CCc2ccccc2C1,-63
14,COc1ccc2[nH]c3c(=O)n(CCc4ccccc4)cnc3c2c1,-6.62
15,COC(C[C@H]1O[C@@H]1C(=O)COCc1ccccc1)OC,4.27
16,CCOc1cc(-c2ccc(N)c(OCC)c2)ccc1N,-10.2
17,O=C(CN(C(=O)C1CSC(=O)C1)c1cccc(F)c1)NCc1ccc2c(c1)OCO2 (stereo not shown),-14.7
18,Cc1noc(C)c1COC(=O)C1CC(O)CN1S(=O)(=O)c1ccc(Cl)cc1 (stereo not shown),-8.48
19,Cc1cc(C)cc(C(=O)N(CCc2ccccc2)C2CC3CCC(C2)N3C)c1.Cl (stereo not shown),-56.5
20,O=C(O)CCC(=O)Nc1cc(C(F)(F)F)cc(C(F)(F)F)c1,15.1
21,O=C(Nc1cccc(-c2nc3ncccc3o2)c1)c1ccccc1,-9.36
22,CCOc1ccc(N=Nc2c(C)[nH]n(-c3ccccc3)c2=O)cc1,18.6
23,C=CCOc1ccccc1CNCCNC(=O)c1nonc1N.Cl,-22.8
24,CNC(=O)N(O)C1N(/N=C/c2ccc(SC)cc2)C(=S)SC1(C)C (stereo not shown),26.3
25,Nc1ccc(Cl)c[n+]1Cc1cccc2cccnc12.[Br-],-46.1
26,O=C(Nc1ccc(-c2cccc(F)c2)cc1)C1CCCN(Cc2ccccn2)C1 (stereo not shown),-42.3
27,O=C(/C=C/c1cccc([N+](=O)[O-])c1)N1CCN(Cc2ccccc2)CC1,-47.5
